From PubChem BioAssay (NCI) come the findings set out here.

This is part of a sample that, as a whole, favours compounds with a hit. Of some 83,000 tested, about 20% had one in any assay.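 Interpretation: 100, growth as untreated; towards 0, rising growth inhibition; 0, no net growth; 0 to -100, cell death. Compounds scoring below 10 were considered active.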 A number with no mark means an inactive call. Active and inactive are the calls of the source.

Some test systems named below: SR leukemia; RPMI-8226 leukemia; OVCAR-8 ovarian; OVCAR-5 ovarian; OVCAR-4 ovarian; SK-OV-3 ovarian; IGROV1 ovarian; OVCAR-3 ovarian; HS 578T breast; NCI/ADR-RES ovarian; T-47D breast; MDA-MB-435 melanoma; SW-620 colon; MCF7 breast; HCT-116 colon; HCC-2998 colon; KM12 colon; BT-549 breast.
What all share (test): NCI-60 one-dose screen, 48 h (100 = growth as untreated, 0 = no growth, -100 = all killed)
Holding throughout (conditions): 10 µM unless noted

Regarding `Cc1cc(N2CCN(C)CC2)nc(N(CCNc2ccnc3cc(Cl)ccc23)Cc2ccco2)n1`, the growth was -22.1% (active) in the test with SR leukemia; -3.89% (active) in the test on RPMI-8226 leukemia; 65.8% in the test on OVCAR-8 ovarian; 73.3% with OVCAR-5 ovarian; 55.7% in the test with OVCAR-4 ovarian; 91.5% with SK-OV-3 ovarian. In addition, the growth was 18.5% in the test with IGROV1 ovarian; 3.21% (active) in the test on OVCAR-3 ovarian; 68.7% in the test with HS 578T breast; 38.7% in the test on NCI/ADR-RES ovarian; 40.4% with T-47D breast; -39.8% (active) in the test on MDA-MB-435 melanoma. Moreover, the growth was 38.2% in the test with SW-620 colon; 17.1% in the test on MCF7 breast; 17.1% in the test on HCT-116 colon; 92.7% with HCC-2998 colon; 34.2% with KM12 colon.
Regarding `Cc1cc(N(CCCNc2ccnc3cc(Cl)ccc23)Cc2ccco2)nc(N2CCOCC2)n1`, the growth was 8.63% (active) in the test with SR leukemia; 35.1% with RPMI-8226 leukemia; 80.4% in the test on OVCAR-8 ovarian; 79% with OVCAR-5 ovarian; 65.7% in the test with OVCAR-4 ovarian; 78.6% in the test on SK-OV-3 ovarian. For the same compound, the growth in the test on IGROV1 ovarian was 45.2%; with OVCAR-3 ovarian, 72.4%; in the test on HS 578T breast it was 77.5%; with T-47D breast it was 88.5%; in the test with BT-549 breast, 58.4%; in the test with MDA-MB-435 melanoma, 62.9%. Also, the growth was 63.3% in the test with SW-620 colon; 63.4% with MCF7 breast; 43.8% in the test with HCT-116 colon; 87.4% with HCC-2998 colon; 79.3% in the test with KM12 colon.
For the compound `COC(=O)[C@]12CC[C@@H](C)[C@H](C)[C@@H]1C1=CC[C@@H]3[C@@]4(C)C[C@@H](O)OC[C@](C)(C=O)C4C(=O)C[C@@]3(C)[C@]1(C)CC2` (stereo not given in full), the growth is -14.3% (active) in the test with SR leukemia; -19.3% (active) with RPMI-8226 leukemia; -4.45% (active) in the test on OVCAR-8 ovarian; -10.5% (active) in the test with OVCAR-5 ovarian; 18.5% in the test on OVCAR-4 ovarian; -0.332% (active) with SK-OV-3 ovarian. Moreover, the growth in the test with IGROV1 ovarian is 14.7%; in the test on OVCAR-3 ovarian, -12% (active); in the test with HS 578T breast it was 16.8%; in the test with NCI/ADR-RES ovarian, 10.9%; in the test on T-47D breast, -4.48% (active); with MDA-MB-435 melanoma, 2.15% (active). Moreover, the growth was 17% with SW-620 colon; 6.16% (active) with MCF7 breast; -44.4% (active) in the test on HCT-116 colon; 6.06% (active) in the test with HCC-2998 colon; 6.15% (active) in the test on KM12 colon.
Turning to `COc1ccc2c(c1)c1nc3cc(C)c(C)cc3nc1n2CCN(C)C`, the growth was -8.86% (active) in the test with SR leukemia; -16.3% (active) in the test on RPMI-8226 leukemia; 6.83% (active) in the test on OVCAR-8 ovarian; -2.58% (active) in the test with OVCAR-5 ovarian; 19.8% in the test on OVCAR-4 ovarian; 27.5% in the test with SK-OV-3 ovarian. The growth in the test with IGROV1 ovarian is -7.58% (active); in the test with OVCAR-3 ovarian, 27.1%; in the test with HS 578T breast, 44.6%; with NCI/ADR-RES ovarian, -70.3% (active); with T-47D breast, 25.3%; in the test on MDA-MB-435 melanoma, 18.1%. Besides, the growth was -66.1% (active) in the test with SW-620 colon, -70.1% (active) with HCT-116 colon, 20.5% in the test with HCC-2998 colon and 18% with KM12 colon.
As to `CC/C=C\C[C@H]1CC=C2C(=O)C=C[C@@H]2CC=CCCCC(=O)O[C@@H](CCCCC)CC=C2C(=O)C=C[C@@H]2CC=CCCCC(=O)O[C@@H](CCCCC)CC=C2C(=O)C=C[C@@H]2CC=CCCCC(=O)O[C@@H](CCCCC)CC=C2C(=O)C=C[C@@H]2CC=CCCCC(=O)O1`, the growth in the test with SR leukemia was 2.79% [7.9 µM] (active); in the test with RPMI-8226 leukemia, 0.23% [7.9 µM] (active); in the test on OVCAR-8 ovarian, -21.9% [7.9 µM] (active); in the test on OVCAR-5 ovarian, 75.1% [7.9 µM]; in the test on OVCAR-4 ovarian it was 21.6% [7.9 µM]; with SK-OV-3 ovarian, 73.4% [7.9 µM]. The growth is 8.16% [7.9 µM] (active) in the test on IGROV1 ovarian; -14% [7.9 µM] (active) with OVCAR-3 ovarian; 41.9% [7.9 µM] in the test on HS 578T breast; 92.6% [7.9 µM] in the test on NCI/ADR-RES ovarian; 29.5% [7.9 µM] in the test with T-47D breast; -23.1% [7.9 µM] (active) in the test on MDA-MB-435 melanoma. Also, the growth is 9.77% [7.9 µM] (active) in the test on SW-620 colon; 20.4% [7.9 µM] in the test on MCF7 breast; -53.6% [7.9 µM] (active) with HCT-116 colon; 88.6% [7.9 µM] in the test with HCC-2998 colon; 21.1% [7.9 µM] in the test on KM12 colon.
In the case of `COc1cccc(-c2nn(-c3ccccc3)cc2-c2ccnc(NCCNS(=O)(=O)c3ccc(Cl)cc3)c2)c1`, the growth in the test with SR leukemia is -5.49% (active); in the test with RPMI-8226 leukemia, 9% (active); in the test on OVCAR-8 ovarian, 31.1%; with OVCAR-5 ovarian, 56.2%; in the test with OVCAR-4 ovarian it was 35.9%; in the test with SK-OV-3 ovarian it was 44.9%. Moreover, the growth was 39.3% in the test on IGROV1 ovarian; 40.6% in the test with OVCAR-3 ovarian; 54.3% in the test on HS 578T breast; 27.9% with NCI/ADR-RES ovarian; 3.58% (active) with T-47D breast; 21.8% in the test on MDA-MB-435 melanoma. For the same compound, the growth in the test on SW-620 colon was 48.1%; in the test on MCF7 breast it was 11%; in the test with HCT-116 colon, 20.6%; in the test with HCC-2998 colon, 19.5%; in the test on KM12 colon, 28.5%.
For `O=C(/C(=C(\C(=O)c1ccccc1)c1ccccc1)c1ccccc1)c1ccccc1`, the growth in the test with SR leukemia was 31.6%; in the test on RPMI-8226 leukemia it was 18.7%; in the test on OVCAR-8 ovarian, 41.6%; in the test with OVCAR-5 ovarian, 100%; with OVCAR-4 ovarian, 55.8%; with SK-OV-3 ovarian, 82.5%. Moreover, the growth is 69% in the test on IGROV1 ovarian; 40.8% in the test with OVCAR-3 ovarian; 76.6% with HS 578T breast; 45.4% in the test on NCI/ADR-RES ovarian; 73.6% with MDA-MB-435 melanoma; 38.5% in the test with SW-620 colon. The growth is 42.6% with MCF7 breast, 14.1% in the test on HCT-116 colon, 52% with HCC-2998 colon and 17.1% in the test with KM12 colon.
For `C=C1C(=O)O[C@H]2[C@H]1CC/C(Cn1cc(-c3ccc(F)cc3)nn1)=C\CC[C@@]1(C)O[C@@H]21`, the growth was -15.1% (active) in the test on SR leukemia; -34.1% (active) with RPMI-8226 leukemia; -16% (active) with OVCAR-8 ovarian; -1.87% (active) with OVCAR-5 ovarian; 13.7% in the test with OVCAR-4 ovarian; 102% in the test with SK-OV-3 ovarian. Besides, the growth is -40.3% (active) in the test on IGROV1 ovarian; -91.3% (active) in the test with OVCAR-3 ovarian; 58.1% in the test on HS 578T breast; 35.6% in the test with NCI/ADR-RES ovarian; -48.1% (active) in the test with T-47D breast; -31.4% (active) in the test on MDA-MB-435 melanoma. Further, the growth is -40.6% (active) in the test on SW-620 colon, -86% (active) in the test on HCT-116 colon, -11.6% (active) in the test with HCC-2998 colon and 54.6% in the test with KM12 colon.
`COc1cc2c(cc1-c1c(C)noc1C)ncc1nc(C3CCC(F)(F)CC3)n([C@@H](C)COC(F)F)c12`: the growth in the test with SR leukemia is 24.7%; with RPMI-8226 leukemia it was 17.3%; with OVCAR-8 ovarian it was 46.1%; with OVCAR-5 ovarian, 61.9%; in the test on OVCAR-4 ovarian, 43.2%; with SK-OV-3 ovarian, 7.59% (active). The growth in the test on IGROV1 ovarian was 48.9%; with OVCAR-3 ovarian it was 39%; in the test with HS 578T breast it was 8.57% (active); in the test with T-47D breast, 29.2%; in the test on BT-549 breast, 56.3%; in the test with MDA-MB-435 melanoma, 36.5%. Further, the growth with SW-620 colon is 62.5%; in the test on MCF7 breast, 13.6%; with HCT-116 colon it was 34.1%; with HCC-2998 colon, 52.3%; in the test on KM12 colon it was 41.8%.
